# High-throughput results as filed in PubChem BioAssay.
# The full list was thinned out, with hits kept by preference.
# LmPK inh: inhibitors of Leishmania mexicana pyruvate kinase; Potency, µM (top dose mostly 57.5 µM), without a hit: at the top dose activity change, negative = inhibition, hits mostly inhibitors; purified LmPK, Kinase-Glo ATP luminescence, 1 h; 290,000 compounds, 0.37% hits; Q27686; note: potency is the fitted concentration of half-maximal effect; % is set by controls: 0 for no effect and ±100 for the full control effect
# Target sequence (Q27686 whole entry, looked up): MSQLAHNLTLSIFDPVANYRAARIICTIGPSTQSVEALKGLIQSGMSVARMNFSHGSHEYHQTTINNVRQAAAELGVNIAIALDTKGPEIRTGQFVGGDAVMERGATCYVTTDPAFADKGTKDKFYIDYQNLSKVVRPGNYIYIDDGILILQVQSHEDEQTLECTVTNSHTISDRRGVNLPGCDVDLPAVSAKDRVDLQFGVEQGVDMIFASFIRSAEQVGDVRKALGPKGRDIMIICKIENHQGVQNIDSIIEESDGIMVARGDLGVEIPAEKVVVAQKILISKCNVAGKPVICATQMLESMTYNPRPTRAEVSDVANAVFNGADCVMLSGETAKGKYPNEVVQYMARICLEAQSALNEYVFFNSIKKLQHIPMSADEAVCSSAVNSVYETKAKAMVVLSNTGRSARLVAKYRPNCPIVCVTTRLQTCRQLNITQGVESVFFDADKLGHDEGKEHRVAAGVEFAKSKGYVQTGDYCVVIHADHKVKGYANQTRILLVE
#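 0.1 nM LmPK, 0.5 mM PEP, 0.1 mM ADP; 50 mM imidazole pH 7.2, 7 mM MgCl2, 50 mM KCl; 1 h RT. Kinase-Glo luminescence readout, normalized to no-enzyme (full inhibition) and uninhibited wells.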
# FBPA Giardia inh: Giardia lamblia aldolase inhibition. purified Giardia FBPA. Potency, µM (highest dose often 59.6 µM), for the others: at the top dose activity, negative = inhibition, actives largely listed as inhibitors. 290,000 compounds, 0.71% hits; note: potency is the fitted concentration of half-maximal effect; % is set by controls: 0 for no effect and ±100 for the full control effect; nearly all actives have a fitted effect of over 55% in size
#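 40 nM FBPA preincubated 10 min at RT with compound (up to 57.5 uM final), then substrate plus GAPDH/TPI/NAD/arsenate coupling and diaphorase/resazurin added. Fluorescence read after 20 min at RT, 525/598 nm.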
# RE007 growth inh: less growth of the S. pombe RE007 Vpr strain | S. pombe RE007 Vpr strain, BacTiter-Glo ATP luminescence, 24 h | Potency, µM (top dose mostly 92.2 µM), for inactives: top-dose activity change, negative = less growth, hits mostly inhibitors | 360,000 compounds, 0.21% hits | AID 651644; active = well fitted falling curve with a large enough effect; inconclusive = small, poorly fitted or top-dose-only effect; inactive = no such curve, though single readings can be large or run the other way; note: potency is the fitted concentration of half-maximal effect; % is set by controls: 0 for no effect and ±100 for the full control effect; nearly all actives have a fitted effect of over 50% in size
#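 Fission yeast strain RE007, carrying one chromosomally integrated HIV-1 vpr copy, was seeded at OD 0.01 in PMG+AL medium with 23 nL pinned compound. After 24 h at 30 °C and 99% humidity, viability was read by BacTiter-Glo luminescence.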
# Shiga inhibitor: Shiga toxin inhibition; inhibition, % at 38.7 µM; 290,000 compounds, 9.2% hits; AID 2315; Vero cells, Shiga toxin protein synthesis inhibition reporter; in the data active = inhibition mostly above about 28%, no sharp cut-off; inactive = mostly below about 43%; note: 0% is about no effect
# Tb PYK inh: inhibitors of Trypanosoma brucei pyruvate kinase. TbPYK enzyme, Kinase-Glo Plus ATP luminescence, 45 min. Potency, µM (doses to about 76.8 µM), without a hit: at the highest dose activity, negative = inhibition, actives largely listed as inhibitors. 410,000 compounds, 0.12% hits; note: potency is the fitted concentration of half-maximal effect; % is set by controls: 0 for no effect and ±100 for the full control effect; nearly all actives have a fitted effect of over 50% in size
#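 Screened from lowest to highest concentration, compounds were pinned into TbPYK/substrate mixtures, and ADP (130 uM final) was added. Plates sat at room temperature for 45 min prior to Kinase-Glo Plus detection by luminescence.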
# Cycloheximide cs: affects cycloheximide protein synthesis inhibition readout, counter-screen; cell reporter, cycloheximide protein synthesis inhibition counterscreen; max response, %; 300,000 compounds, 12% hits; in the data active = max response mostly above about 13%, no sharp cut-off; inactive = mostly below about 14%; note: read at 38.3 µM for the half of the compounds with a filed dose; 0% is about no effect
# * hit, by the source's call; i = inactive; ? = inconclusive; nt = no result shown; [ ] = remark or other dose. Unless noted, calls come from the whole dose curve; as a rule, active = well fitted curve in the direction sought with a large enough effect; inconclusive = small, poorly fitted or top-dose-only effect, or another doubt; inactive = no such curve, though single readings can be large; an effect the other way counts as inactive or inconclusive.
SMILES,LmPK inh,FBPA Giardia inh,RE007 growth inh,Shiga inhibitor,Tb PYK inh,Cycloheximide cs
O=C(Nc1ccc2c(c1)OCO2)Nc1cnccn1,0%,-6%,6%,58*,-5%,27*
COc1ccc(Cn2ccc3nc(C)c(C(=O)N4CCN(c5cccc(OC)c5)CC4)cc3c2=O)cc1,nt,nt,nt,nt,4%,nt
CC(=O)c1sc(-c2ccc(Cl)cc2)nc1C,-9%,2%,-23%,53*,2%,26*
CCC(CO)Nc1ncnc2c1cnn2-c1ccc(OC)cc1 (configuration not stated),-5%,-1%,1%,53*,-1%,37*
O=C(N/N=C/c1ccc(Cl)cc1Cl)c1n[nH]c2c1CCCC2,-5%,0%,10%,67*,-5%,21*
COc1ccccc1CNc1nc(C)c(C(=O)N(C)C)s1,1%,-5%,1%,-6,-15%,-4
O=C1C2C3C=CC(C3)C2C(=O)N1CCCCCCN1C(=O)C2C3C=CC(C3)C2C1=O (configuration not stated),?,-23%,-8%,68*,11%,48*
O=C1/C(=C/c2ccc(O)c(O)c2)SC(=S)N1Nc1ccccc1,-2%,?,3%,31,-31%,11
CC(=O)OC[C@@H]1O[C@H](CCON=C(C)C)C=C[C@@H]1OC(C)=O,nt,2%[12.9 µM],nt,nt,nt,nt
O=C(Nc1ccc(Cl)cc1)Nc1ccccc1C(=O)NCc1ccco1,-14%,1%,-2%,58*,-2%,56*
COc1ccc(/C(C)=N/Nc2nc(C)c(C(C)=O)s2)cc1,0%,-28%,8%,65*,-1%,12*
O=C(Nc1ccc2c(c1)OCO2)Nc1ccccn1,-6%,-19%,-9%,99*,-6%,55*
CNC(=O)c1sc(-c2ccc(Cl)cc2)nc1C,-1%,0%,-4%,112*,-6%,53*
COc1cc(OC)c2c(c1C(CCN1CCCC1)c1ccc(N(C)C)cc1)OC(=O)CC2c1ccc(N(C)C)cc1 (configuration not stated),nt,-6%,nt,26,nt,8
COc1ccc(NC(=O)c2ccc(NC(=O)COC(=O)CC(NC(=O)c3ccccc3Cl)c3ccccc3)cc2)cc1 (configuration not stated),2%,-4%,3%,49,-9%,22*
O=C(c1ccc(-c2ccccc2)c(F)c1)C1CCCN(CCO)C1 (configuration not stated),1%,4%,3%,68,-2%,15*
O=C(CNC(=O)c1cccc(OC(F)F)c1)OCC(=O)c1ccccc1,4%,0%,7%,-7,0%,10
C=CCOC(=O)N[C@H](c1ccco1)C(C(C)=O)C(C)=O,nt,-2%,nt,nt,nt,nt
CC(=O)c1ccc(N2C(=O)N(Cc3ccc(F)cc3)c3ccccc3S2(=O)=O)cc1,nt,nt,nt,nt,5%,nt
CCCc1nccn1S(=O)(=O)c1cc(Br)ccc1OC,nt,nt,nt,nt,-4%,nt
C/C(=N\NC(=O)c1n[nH]c2c1CCC2)c1cccs1,11µM*,-5%,3%,-11,-5%,-2
CCCCn1c(SCC(=O)NCc2ccco2)nc2c(sc3ccccc32)c1=O,-5%,0%,4%,18,-15%,15
Cc1nn(-c2ccccc2)c(C)c1C(=O)NCCc1ccc(Cl)cc1,-6%,nt,-12%,-17,1%,-2
Cc1ccc(NC(=O)CN(C)S(=O)(=O)c2ccc(Br)s2)cc1F,4%,-2%,-15%,44*,3%,21*
COc1ccc(Cl)cc1C(=O)Nc1ccc2oc(-c3ccc(C(C)(C)C)cc3)nc2c1,nt,nt,nt,nt,-1%,nt
SMILES,LmPK inh,FBPA Giardia inh,RE007 growth inh,Shiga inhibitor,Tb PYK inh,Cycloheximide cs
C#Cc1cccc(C(=O)N(Cc2cccnc2)CC2CCCN(C3CCCCC3)C2)c1 (configuration not stated),nt,nt,-20%,nt,2%,nt
O=Cc1cc(N=Nc2ccccc2Cl)ccc1O,22%,5%,?,29,-2%,34*
COc1cc(O)c(C(=O)c2ccccc2)cc1S(=O)(=O)O,nt,6%,nt,10,3%,3
CCOC(=O)c1sc(Nc2nc3c(OC)cccc3s2)nc1C,-1%,-2%,nt,81*,nt,50*
CCOC(=O)C1CCCN(C(=O)CCc2nnc(-c3ccc(C(C)=O)s3)o2)C1 (configuration not stated),5%,-4%,-11%,109*,5%,63*
O=C(Nc1ccc(NC(=O)c2cccs2)cc1)c1ccccc1,-1%,-3%,-3%,46*,-2%,24*
CCOC(=O)Nc1ccc2c(C)cc(=O)oc2c1,-13%,-8%,8%,60*,-4%,30*
O=c1cc(-c2ccccc2Cl)oc2c([N+](=O)[O-])ccc(O)c12,nt,-1%[89.2 µM],nt,i,nt,-6
Cc1cccc(NC(=S)Nc2ccccn2)c1,-4%,-15%,-27%,62*,-7%,33*
COC(=O)c1sc(Nc2ccccc2)nc1C,-2%,0%,-9%,104*,-7%,35*
C=C(C)c1sc(-c2ccccc2)nc1C,nt,nt,-3%,nt,2%,nt
CC(OC(=O)c1ccccn1)C(=O)Nc1ccc2c(c1)OCCO2 (configuration not stated),nt,nt,6%,nt,-6%,nt
Cc1cccc(Nc2nc3c(s2)CCCC3)c1,-6%,-24%,25µM*,122*,-6%,68*
COc1cccc(C(=O)Nc2cccc(OCC(=O)c3ccccc3)c2)c1,-14%,-9%,-17%,48,3%,21*
Cc1ccc(-n2nc3ccc(NC(=O)c4ccco4)cc3n2)cc1,1%,-6%,23%,51*,1%,38*
COc1cccc(NC(=O)c2cccc(C)c2[N+](=O)[O-])c1,3%,-13%,-7%,125*,2%,28*
O=C(O)C1C2C=CC(C2)C1C(=O)NCCc1ccccc1 (configuration not stated),-1%,6%,14%,30*,14%,12
Cc1cccc(NC(=O)CSc2nc(-c3ccccc3)cc(=O)[nH]2)c1C,nt,nt,nt,nt,-1%,nt
COCCOC(=O)c1c(-c2ccccc2)c(-c2ccccc2)nn(C)c1=O,nt,nt,nt,nt,-6%,nt
C/C(=N\NC(=O)c1ccccc1)c1cccc(Br)c1,-8%,-6%,-2%,124*,-15%,48*
Cc1ccc(NC(=O)c2cc3nc(-c4ccc5c(c4)OCO5)cc(C(F)(F)F)n3n2)cc1Cl,nt,nt,nt,nt,2%,nt
Cc1ccc(NC(=O)c2ccc(C(C)(C)C)cc2)cc1[N+](=O)[O-],-6%,4%,-2%,12*,-1%,43*
O=C(COc1cc(Cl)c(Cl)cc1Cl)NC(=O)Nc1ccc2c(c1)OCCO2,-12%,6%,1%,145*,-1%,76*
COCCn1c(C)cc(O)c(C(c2ccccc2)N2CCN(CCO)CC2)c1=O (configuration not stated),nt,nt,nt,nt,-8%,nt
